From PubChem BioAssay (NCATS) come the findings set out here.

Where “and” joins values, the source holds several entries; their conditions need not be identical. Equal entries are not always repeated. Unmarked numbers belong to inactive results. Results filed as inconclusive are left out. Calls of active or inactive are those of the source. Unless noted, calls follow the shape of the dose curve; as a rule, active = well fitted curve in the direction sought with a large enough effect in the repeat runs; inconclusive = weak or mixed curves; inactive = no such curve, though single readings can be large; an effect the other way counts as inactive or inconclusive.

The nature of test [1]: qHTS assay for small molecule agonists of the antioxidant response element (ARE) signaling pathway measured by Nrf2-dependant transcriptional activity (AID 720636). Also: % of control where 0% means no effect. The gist of the method: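 Quantitative HTS format in HepG2 cells stably expressing an ARE-luciferase reporter; 16 hr compound treatment at 37 C, luciferase signal detected with ONE-Glo.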
Test [2] can be described thus: qHTS assay for small molecule agonists of the antioxidant response element (ARE) signaling pathway measured by Nrf2-dependant transcriptional activity - cell viability counter screen (AID 720653). Also: % is scaled to controls: 0 for no effect and ±100 for the full control effect. To be noted: ARE-bla HepG2 viability, CellTiter-Glo ATP luminescence, 16 h; hits give low values. The gist of the method: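 ARE-bla HepG2 cells (2,000/well) rested 5 hrs at 37C/5% CO2, then exposed to compounds in DMSO for 16 hrs. Viability was read in the same wells as intracellular ATP by luminescence, 30 min at room temperature after reagent addition.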

Test [3] in a line: qHTS for small molecule inhibitors of Yes1 kinase: Counter Assay (AID 686950; active = well fitted curve in the direction sought with a large enough effect; an effect the other way counts as inactive or inconclusive;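 also: no kinase present so only ADP-Glo detection of a fixed ADP amount is tested; luminescence from ADP-Glo reporting ADP in a fixed ATP and ADP mixture; series mostly up to about 77 µM; 0% = DMSO wells with ATP plus ADP and -100% = ATP-only wells without ADP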). The gist of the method: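 Measuring interference with ADP-Glo, the assay ran 60 min at room temperature on an ATP/ADP mix lacking enzyme. Values were normalized to ATP-plus-ADP (maximum) and ATP-only (minimum) DMSO controls.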
Test [4] addresses Nuclear receptor ROR-gamma (Homo sapiens) (UniProt P51449). Description: qHTS assay for small molecule antagonists of the retinoid-related orphan receptor gamma (ROR-gamma) signaling pathway (AID 651802; active = well fitted curve in the direction sought with a large enough effect; an effect the other way counts as inactive or inconclusive;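 also: CHO cells with doxycycline-induced ROR-gamma expression; luciferase reporter luminescence driven by ROR response element; series mostly up to about 92 µM; % is scaled to controls: 0 for no effect and ±100 for the full control effect; nearly all actives have a fitted effect of over 60% in size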). Put shortly:
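Luciferase read-out: ONE-Glo luminescence after 30 min at room temperature, following 16hr doxycycline induction at 37C, 5% CO2 of CHO cells with TET-inducible ROR and RORE-LUC reporter; decreased luminescence = reduced reporter activity.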

Test [5] in a line: qHTS assay for small molecule antagonists of the retinoid-related orphan receptor gamma (ROR-gamma) signaling pathway - cell viability counter screen (AID 720652).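 Also: CHO reporter cells with doxycycline-induced ROR-gamma expression; series mostly up to about 92 µM; compound exposure lasted 16 hr before ATP read; % is scaled to controls: 0 for no effect and ±100 for the full control effect.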 Put shortly:
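CHO RORE-LUC/TET-ROR line, 1,000 cells/well, 37 C 5% CO2 5 hr; cpd or DMSO + doxycycline induction, 16 hr. CellTiter-Glo, 30 min RT, luminescence = ATP content.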

Test [6] deals with Arylsulfatase A (Homo sapiens) (UniProt P15289). Description: qHTS screen for enhancers of Arylsulfatase A (ASA1): LOPAC Validation Assay (AID 720538; active = well fitted curve in the direction sought with a large enough effect; an effect the other way counts as inactive or inconclusive; also: 0% is about no effect). Put shortly:
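Enhancer assay in patient-derived MLD fibroblasts carrying ASA-I179S: 48 h compound exposure at 37 C, then 14 h room-temperature pNCS turnover (0.5 mM final) in lysis buffer. Read by fluorescence at 525/598 nm after NaOH stop.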

A short description of test [7]: qHTS for compounds that reverse cellular toxicity of Amyloid beta (A-beta) peptide in yeast: LOPAC Validation Assay (AID 720559; active = well fitted curve in the direction sought with a large enough effect; an effect the other way counts as inactive or inconclusive;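 also: plate controls were DMSO for no effect and equimolar ferric chloride plus clioquinol rescue for full effect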). The source says: The A-beta peptide is produced by the processing of the amyloid precursor protein (APP) by two proteases, beta and gamma secretases. […] A-beta42 is regarded as the most amyloidogenic form due to its hydrophobicity; however, precisely how A-beta42 induces neurotoxicity is unclear. To understand further this biology and its potential therapeutic implications for human neurodegenerative disease, a quantitative high-throughput screen for compounds that reverse the cellular toxicity of the A-beta peptide was developed.
A yeast based screen was used because it recapitulates the salient feature of protein mis-folding disorder accurately. This cell-based phenotypic screen provides a significant, unbiased advantage by letting the compounds and models inform us which proteins or pathways are most relevant. The ideal chemical candidates would therefore have activity in both our primary yeast and secondary neuronal toxicity assays, as well as in mouse models. […] For this luminescence assay, inhibition of A-beta rescues the toxic effect in the yeast cell, resulting in increase of signals. […]
Two and a half microliter / well of yeast growth medium were dispensed in a 1536 assay plate. […] After 48 hr, the absorbance signal at 600 nm was obtained using the PerkinElmer ViewLux plate reader to assess yeast growth. […]

Test [8] in a line: qHTS for Activators of Parkin Expression: LOPAC Validation Assay (NLuc Reporter) (AID 720572; active = well fitted curve in the direction sought with a large enough effect; an effect the other way counts as inactive or inconclusive;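 also: 0% = DMSO and 100% = positive control compound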). The gist of the method:
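Cells harboring the Parkin-promoter coincidence reporter were treated for 24 h at seven concentrations. NLuc output was measured sequentially after the FLuc channel and scaled between DMSO and positive control values.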

Test [9] in a line: qHTS for Activators of Parkin Expression: LOPAC Validation Assay (FLuc Reporter) (AID 720573; active = well fitted curve in the direction sought with a large enough effect; an effect the other way counts as inactive or inconclusive;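 also: 0% = DMSO and 100% = positive control compounds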). Put shortly:
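FLuc signal from Parkin-promoter coincidence reporter neuronal cells, normalized to DMSO and positive control (100%). Cells (1,500/well) pre-incubated 24 h, then exposed to LOPAC compounds in 7-point dose response for 24 h at 37 C, 5% CO2.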

The target of test [10] is Tyrosine-protein kinase Yes (Homo sapiens) (UniProt P07947). Kind of test: qHTS for small molecule inhibitors of Yes1 kinase: Primary Screen (AID 686947; active = well fitted curve in the direction sought with a large enough effect; an effect the other way counts as inactive or inconclusive;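 also: plate controls were DMSO with enzyme for no effect and no-enzyme DMSO wells for full effect; nearly all actives have a fitted effect of over 60% in size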). The gist of the method:
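In this qHTS format, inhibition is expressed relative to DMSO controls with enzyme (maximum) and without enzyme (minimum). The 60 min room-temperature reaction uses 0.1 mM ATP, with ADP detected by luminescence.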

Nuclear receptor ROR-gamma (Homo sapiens), sequence (P51449 whole entry, looked up): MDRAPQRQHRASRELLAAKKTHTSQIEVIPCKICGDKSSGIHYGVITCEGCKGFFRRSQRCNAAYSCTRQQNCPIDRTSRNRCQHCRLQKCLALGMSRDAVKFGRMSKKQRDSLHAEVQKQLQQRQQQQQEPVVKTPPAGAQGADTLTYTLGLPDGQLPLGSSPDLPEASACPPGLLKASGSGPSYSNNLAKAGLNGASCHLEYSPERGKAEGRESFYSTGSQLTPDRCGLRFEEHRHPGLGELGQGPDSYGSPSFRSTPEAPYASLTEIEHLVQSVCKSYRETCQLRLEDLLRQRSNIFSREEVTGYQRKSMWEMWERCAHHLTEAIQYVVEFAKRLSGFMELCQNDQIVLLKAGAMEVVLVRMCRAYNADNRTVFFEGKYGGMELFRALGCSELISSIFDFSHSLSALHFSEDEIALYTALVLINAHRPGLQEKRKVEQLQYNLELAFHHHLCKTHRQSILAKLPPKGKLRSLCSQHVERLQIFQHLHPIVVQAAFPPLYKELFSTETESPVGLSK
Arylsulfatase A (Homo sapiens), sequence (P15289 whole entry, looked up): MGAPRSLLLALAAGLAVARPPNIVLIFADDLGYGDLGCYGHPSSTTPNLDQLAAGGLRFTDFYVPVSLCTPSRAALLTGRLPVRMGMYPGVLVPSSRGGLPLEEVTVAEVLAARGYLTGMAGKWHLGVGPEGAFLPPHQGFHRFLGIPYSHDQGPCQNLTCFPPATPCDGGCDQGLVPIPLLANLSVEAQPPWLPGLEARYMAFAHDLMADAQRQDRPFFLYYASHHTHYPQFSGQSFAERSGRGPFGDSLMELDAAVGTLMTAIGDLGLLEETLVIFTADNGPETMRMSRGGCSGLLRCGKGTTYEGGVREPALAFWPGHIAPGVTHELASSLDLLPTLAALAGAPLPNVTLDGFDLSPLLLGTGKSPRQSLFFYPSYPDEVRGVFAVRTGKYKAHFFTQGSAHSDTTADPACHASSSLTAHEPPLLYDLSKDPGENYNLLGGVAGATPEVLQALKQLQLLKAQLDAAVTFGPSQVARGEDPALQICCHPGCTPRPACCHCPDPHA
Tyrosine-protein kinase Yes (Homo sapiens), sequence (P07947 whole entry, looked up): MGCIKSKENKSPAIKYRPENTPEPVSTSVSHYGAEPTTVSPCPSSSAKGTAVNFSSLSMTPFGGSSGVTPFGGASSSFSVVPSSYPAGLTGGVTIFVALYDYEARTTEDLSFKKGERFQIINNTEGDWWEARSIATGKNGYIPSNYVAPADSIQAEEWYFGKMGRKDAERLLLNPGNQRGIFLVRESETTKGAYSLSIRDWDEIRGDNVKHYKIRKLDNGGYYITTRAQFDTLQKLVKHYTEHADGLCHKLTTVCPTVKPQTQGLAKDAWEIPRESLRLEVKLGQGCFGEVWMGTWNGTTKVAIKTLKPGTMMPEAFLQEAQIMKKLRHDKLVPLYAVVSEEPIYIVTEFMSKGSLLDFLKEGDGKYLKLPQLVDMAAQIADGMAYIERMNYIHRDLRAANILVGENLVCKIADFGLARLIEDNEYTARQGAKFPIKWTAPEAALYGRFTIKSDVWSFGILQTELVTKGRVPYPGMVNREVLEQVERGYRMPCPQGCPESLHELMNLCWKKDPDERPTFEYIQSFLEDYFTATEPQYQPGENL

Take `CC(=O)S[C@@H]1CC2=CC(=O)CC[C@]2(C)[C@H]2CC[C@@]3(C)[C@@H](CC[C@@]34CCC(=O)O4)[C@H]12`: the molecule was classed as inactive in test [1]. The max response in [2] was -12%.

For `COc1cc(O)c2c(c1)/C=C/C[C@H](O)[C@H](O)C(=O)/C=C\C[C@H](C)OC2=O`, the result in [3] was inactive.

For the molecule `C=Cc1ccccc1`, the molecule was called inactive in [4], in test [1] and in test [5]. For the same molecule, in test [2], the max response was 5.41% and 3.34%.

Take `O=S(=O)(c1ccccc1)N(CC(F)(F)F)c1ccc(C(O)(C(F)(F)F)C(F)(F)F)cc1`: the result in test [1] was inactive. In [2], the max response was -21.3%.

In the case of `CN[C@H]1CC[C@@H](c2ccc(Cl)c(Cl)c2)c2ccccc21`, the result in test [6], in test [7], in test [8] and in test [9] was inactive.

`NCCCC(=O)O`: the outcome in test [7], in [8] and in test [9] was inactive.

As for `O=C(O)CC(O)(CC(=O)O)C(=O)O`, the molecule was called inactive in test [4] and in [5]. Moreover, the max response in test [2] is 1.31% and -9.81% and -4.69%.

Take `CN(C)Cc1ccccc1`: the outcome in [4], in test [1] and in test [5] was inactive. The max response in test [2] was -3.95%.

Turning to `CCCCCCCC/C=C\CCCCCCCC(=O)OC[C@@H](O)[C@H]1OC[C@H](O)[C@H]1O`, the outcome in [1] was inactive. The max response in test [2] is 4.25%.

As to `COc1cc(F)c(F)c(Nc2ccc(I)cc2F)c1NS(=O)(=O)C1(CC(O)CO)CC1` (centres undefined), the outcome in test [10] and in test [3] was inactive.

As for `CCCCCCCCCC(=O)O`, the molecule was classed as inactive in [1] and in test [5]. The max response in test [2] is -4.59% and -4.9%.

On to `COC(C)=O`, for which the molecule was called inactive in [4], in [1] and in test [5]. In addition, the max response in [2] is 11.2%.
